Sampled rows, rich in hits. Any-hit rate of the full collection: about 21%.
Pf growth 48h: inhibits P. falciparum growth in the first generation, 48 h | P. falciparum luciferase growth in erythrocytes, 48 h | Potency, µM (doses to about 28.7 µM), for inactives: at the highest dose activity change, negative = inhibition, most hits filed as inhibitors | actives 5.9% (n = 310,000); also: potency is read from the fitted curve at half-maximal effect; % is scaled to controls: 0 for no effect and ±100 for the full control effect
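Compounds are pin-transferred into medium, infected erythrocytes (2% hematocrit, 0.1% parasitemia final) are added, and plates sit one parasite generation at 37 C in 5% CO2. Detection reagent is then added and luminescence measured.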
Sm TGR block: blocks Schistosoma mansoni thioredoxin glutathione reductase; Q962Y6; purified TGR, DTNB reduction, TNB absorbance 405 nm; actives 3% (n = 360,000); Potency, µM (series often up to 114 µM), for inactives: at the highest dose activity change, negative = inhibition, most hits filed as inhibitors; also: potency is read from the fitted curve at half-maximal effect; % is scaled to controls: 0 for no effect and ±100 for the full control effect; nearly all actives have a fitted effect of over 60% in size
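TGR 20 nM + NADPH 100 uM (dispensed conc.), cpd preinc 15 min RT; start with NADPH (500 uM addition) then DTNB (15 mM addition). Kinetic TNB absorbance, 405 nm filter. Four-parameter Hill fit across titration.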
Pf growth 96h: P. falciparum growth inhibition at 96 hour, primary screen for plastid delayed-death inhibitors; P. falciparum luciferase reporter growth, 96 h; Potency, µM (top dose mostly 28.7 µM), for the others: at the highest dose activity change, negative = inhibition, actives largely listed as inhibitors; actives 6.9% (n = 320,000); also: potency is read from the fitted curve at half-maximal effect; % is scaled to controls: 0 for no effect and ±100 for the full control effect
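96 h incubation, 37 C, 5% CO2, of luciferase-reporter P. falciparum-infected RBCs (2% hematocrit, 0.05% parasitemia final) with test compounds; endpoint luminescence.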
NS1 inh: influenza NS1 inhibition; actives 0.4% (n = 270,000); Potency, µM (series often up to 46.1 µM), without a hit: top-dose activity, positive = more growth; calls by dose curve; also: potency is read from the fitted curve at half-maximal effect; actives are rising curves; nearly all actives have a fitted effect of over 50% in size
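S. cerevisiae expressing influenza A NS1, grown in glucose, washed, then diluted 1:100 into pH 6.0 -URA galactose medium with 23 nl compound. Growth recovery read as OD600; NS1-free strain serves as control.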
Cycloheximide cs: affects cycloheximide protein synthesis inhibition readout, counter-screen; max response, %; actives 12% (n = 300,000); AID 2314; cell reporter, cycloheximide protein synthesis inhibition counterscreen; in the data active = max response mostly above about 13%, no sharp cut-off; inactive = mostly below about 14%; also: read at 38.3 µM for the half of the compounds with a filed dose; 0% is about no effect
Shiga toxin inh: blocks Shiga toxin action in Vero cells. Vero cells, Shiga toxin protein synthesis inhibition reporter. actives 9.2% (n = 290,000). inhibition, % at 38.7 µM; in the data active = inhibition mostly above about 28%, no sharp cut-off; inactive = mostly below about 43%; also: 0% is about no effect
Active calls of the source: *; [ ] = another dose, or the depositor's remark. Unless noted, calls follow the shape of the dose curve; as a rule, active = well fitted curve in the direction sought with a large enough effect; inconclusive = small, poorly fitted or top-dose-only effect, or another doubt; inactive = no such curve, though single readings can be large; an effect the other way counts as inactive or inconclusive.

`CCOC(=O)c1noc2nc(C)n(CC(=O)Nc3ccc(OC)c(Cl)c3)c(=O)c12` gave Sm TGR block 2%.
CCOc1ccc(CCNC(c2nnc(-c3ccccc3)o2)c2ccccc2Cl)cc1OCC (stereo unspecified) was read as Sm TGR block 5%.
Screening O=c1[nH]c(SCc2ccccc2)nc2ccsc12 returned Pf growth 48h 22%, Sm TGR block 9%, Pf growth 96h 38%, Cycloheximide cs 36* and Shiga toxin inh 24.
For COCCN=c1scc(-c2ccc3c(c2)NC(=O)CO3)n1/N=C(\C)c1ccc(O)cc1 the results were Pf growth 48h 10µM*, Sm TGR block 0%, Pf growth 96h inconclusive, NS1 inh 10%, Cycloheximide cs -1 and Shiga toxin inh -3.
Screening Cc1ccc(S(=O)(=O)N2CCN(C(=O)CSc3nnc(-c4ccco4)o3)CC2)cc1 returned Sm TGR block 3%[11.4 µM], Pf growth 96h 10µM*, NS1 inh -16%, Cycloheximide cs -2 and Shiga toxin inh -9.
For C/C(=N\NC(=O)c1ccc(C)cc1)c1c(C)[nH]n(-c2ccccc2)c1=O the results were Pf growth 48h -4%, Sm TGR block 0%, Pf growth 96h 15µM*, NS1 inh -38%, Cycloheximide cs 30* and Shiga toxin inh 99.
Cc1cc(C)cc(-n2c(SCC(=O)N3CCOCC3)nc3c([nH]c4ccccc43)c2=O)c1 was read as Sm TGR block 5%.
For Cc1ccc(SCc2c(C#N)c3ccccc3n2C)cc1 the results were Pf growth 48h 1%, Sm TGR block 0%, Pf growth 96h inconclusive, NS1 inh -8%, Cycloheximide cs 2 and Shiga toxin inh 30.
For CC(=O)NNc1ncnc2c1cnn2-c1ccc(C)c(C)c1 the results were Pf growth 48h 211%, Sm TGR block 1%, Pf growth 96h inconclusive, Cycloheximide cs 56* and Shiga toxin inh 65*.
`O=C(COc1ccccc1)NCC(=O)Nc1cccc2ccccc12` gave Pf growth 48h -1%, Sm TGR block 5%, Pf growth 96h 58%, NS1 inh 4%, Cycloheximide cs 4 and Shiga toxin inh -8.
O=c1cc(N2CCCCCC2)[nH]c(=O)n1-c1ccccc1Cl was read as Pf growth 48h 6%, Sm TGR block 1%, Pf growth 96h -3%, Cycloheximide cs -3 and Shiga toxin inh -2.
COC(=O)c1ccc(COC(=O)c2ccc(N(C)C)cc2)cc1 was read as Pf growth 48h 43%, Sm TGR block 16%, NS1 inh 10%[9.22 µM], Cycloheximide cs 41* and Shiga toxin inh 65*.
O=C1/C(=N\S(=O)(=O)c2cccs2)C([n+]2ccccc2)=C([O-])c2ccccc21 was read as Pf growth 48h inconclusive, Sm TGR block -19%, Pf growth 96h inconclusive, NS1 inh 3%, Cycloheximide cs -5 and Shiga toxin inh -4.
For Cc1ccc(OCC(=O)Nc2ccc3c(c2)OCCO3)cc1C the results were Pf growth 48h 237%, Sm TGR block -7%, Pf growth 96h inconclusive, Cycloheximide cs 32* and Shiga toxin inh 178*.
Screening CCc1ccc(C2C(C(=O)Nc3ccccc3OC)=C(C)Nc3c(C(=O)Nc4ccc(C)cc4)cnn32)cc1 (stereo unspecified) returned Sm TGR block 2%.
`COc1cc(C(=O)NCCCNc2nc3cc(C)c(C)cc3cc2C#N)cc(OC)c1OC` gave Pf growth 48h inconclusive, Sm TGR block -20%, Pf growth 96h 121%, Cycloheximide cs 10 and Shiga toxin inh 38.
`COc1ccc(C2c3ccc4ccccc4c3Oc3ncn4nc(Cc5ccccc5)nc4c32)cc1OC` (stereo unspecified) gave Pf growth 48h inconclusive, Sm TGR block -2%, Pf growth 96h 12%, NS1 inh 9%, Cycloheximide cs 3 and Shiga toxin inh -8.
COCc1cccc(N2C(=O)CC(C3C=C(C)C4C(=O)N(c5cccc(COC)c5)C(=O)C4C3)C2=O)c1 (stereo unspecified) was read as Pf growth 48h -11%, Sm TGR block 0%, Pf growth 96h 58%, Cycloheximide cs 4 and Shiga toxin inh 5.
Screening Cc1cc(OCC(=O)Nc2ccc(C(=O)OC3CCCCC3)cc2)cc(C)c1Cl returned Sm TGR block 0%.
For O=C1OC(c2ccccc2)=C/C1=C\N1CCOCC1 the results were Pf growth 48h 95%, Sm TGR block 20µM*, Pf growth 96h 17%, NS1 inh -5%, Cycloheximide cs 7 and Shiga toxin inh -4.
CCn1c(CNC(=O)Cc2ccc(OC)cc2)nnc1SCC(=O)c1ccccc1 was read as Pf growth 48h 13%, Sm TGR block 32µM*, Pf growth 96h -5%, NS1 inh -1%, Cycloheximide cs 0 and Shiga toxin inh -15.
CCCCn1c(CCC)nc([N+](=O)[O-])c1Sc1ccc(Cl)cn1 was read as Pf growth 48h 10µM*, Sm TGR block 22µM*, Pf growth 96h 15µM*, NS1 inh -14%, Cycloheximide cs 1 and Shiga toxin inh 18.
CCOc1ccccc1NC(=O)CSc1cn[nH]n1 was read as Pf growth 48h 6%, Sm TGR block 2% and Pf growth 96h inconclusive.
Screening CC1Sc2ccc(S(=O)(=O)N(C)Cc3ccccc3)cc2NC1=O (stereo unspecified) returned Pf growth 48h -2%, Sm TGR block 3%, Pf growth 96h inconclusive, NS1 inh -21%, Cycloheximide cs -8 and Shiga toxin inh -6.
`O=C(CN1CCOC1=O)N1CCCC(N2CCN(c3cccc(C(F)(F)F)c3)CC2)C1` (stereo unspecified) gave Pf growth 48h 3%, Sm TGR block 40µM*, Pf growth 96h -23%, NS1 inh 4%, Cycloheximide cs 7 and Shiga toxin inh -6.
For Cc1ccc2oc3c(c(=O)c2c1)C(c1cccs1)N(CCCN(C)C)C3=O (stereo unspecified) the results were Pf growth 48h inconclusive, Sm TGR block inconclusive, Pf growth 96h 37%, NS1 inh inconclusive, Cycloheximide cs 39* and Shiga toxin inh 48*.
`O=C(NCCc1cccc(Cl)c1)c1ccc(Cl)c([N+](=O)[O-])c1` gave Pf growth 48h 9%, Sm TGR block -8%, Pf growth 96h inconclusive, NS1 inh -40%, Cycloheximide cs 16 and Shiga toxin inh 0.
Screening O=C(CCCc1nc(-c2ccc(Cl)cc2)no1)NC1CCCC1 returned Pf growth 48h -20%, Sm TGR block -6%, Pf growth 96h 4.7µM*, NS1 inh -16%, Cycloheximide cs 2 and Shiga toxin inh -20.
CSCC[C@H](NC(=O)COc1ccc(Cl)cc1)c1nc2ccccc2[nH]1 was read as Pf growth 48h -23%, Sm TGR block -5%, Pf growth 96h inconclusive, NS1 inh -10%, Cycloheximide cs 3 and Shiga toxin inh 15.

From PubChem BioAssay
